Drawing on PubChem BioAssay (NCATS), this text covers Potency and activity change, negative = inhibition for 28 compounds.

Results filed as inconclusive are left out. Entries that show only a call come without a potency. Unmarked numbers belong to inactive results. Active and inactive are the calls of the source. Calls come from the whole dose curve; as a rule, active = well fitted inhibition curve with a large enough effect; inconclusive = small, poorly fitted or top-dose-only effect; inactive = flat fitted curve, though single readings scatter.

The target in the test is Calcium and integrin-binding protein 1 (Homo sapiens) (UniProt Q99828). The test is described as follows: Primary qHTS for Identification of Calcium Integrin Binding Protein 1 (CIB1) Competitor (AID 1508620).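 Note: GST tagged CIB1 binding a fluorescein labelled alphaIIb integrin peptide tracer; top concentration of the series differs between compounds.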 To be noted: CIB1-GST / FITC-alphaIIb peptide fluorescence polarization; series mostly up to 57.7 µM. The method, boiled down: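 Fluorescence polarization competition: CIB1-GST (1 uM final) preincubated with compound 15 min at room temperature, then FITC-labeled alphaIIb peptide (100 nM final) added for another 15 min. Polarization read at Ex 480/Em 540.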
Chain of Calcium and integrin-binding protein 1 (Homo sapiens) (Q99828 whole entry, looked up): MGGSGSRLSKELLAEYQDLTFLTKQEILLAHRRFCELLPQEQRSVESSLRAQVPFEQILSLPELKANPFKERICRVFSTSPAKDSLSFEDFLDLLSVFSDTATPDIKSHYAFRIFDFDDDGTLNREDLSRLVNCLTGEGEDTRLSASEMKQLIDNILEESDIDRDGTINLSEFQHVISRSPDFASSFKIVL
With `C/C(=C\CCC(C(=O)O)C1CCC2(C)C3=C(CCC12C)C1(C)CCC(=O)C(C)(C)C1CC3)C(=O)O` (stereo not drawn), the Potency result was “inactive”.

As to `OC[C@H]1O[C@@H](Oc2ccc3c(c2)OC[C@H]2c4cc5c(cc4O[C@@H]32)OCO5)[C@H](O)[C@@H](O)[C@@H]1O`, the Potency entry is “inactive”.

As for `C=CC1(C)CC(OC(=O)C(=C)C(O)COC(C)=O)C(C(=C)C(=O)OC)C(O)C1C(=C)CO` (stereo not drawn), the Potency entry was “inactive”.

On to `O=C(O)CCc1cc2ccoc2cc1O[C@@H]1O[C@H](CO[C@@H]2OC[C@](O)(CO)[C@H]2O)[C@@H](O)[C@H](O)[C@H]1O`, for which the Potency result was “inactive”.

Turning to `C[C@]12CCC(=O)C=C1[C@@H](O)C[C@@H]1[C@@H]2[C@@H](O)C[C@@]2(C)[C@H]1CC[C@]2(O)C(=O)CO`, the Potency entry is “inactive”.

Regarding `CC(=O)N[C@H]1CCN(c2ccc(C3=NOC(CN[S+](=O)([O-])C(C)C)C3)cc2F)C1` (stereo partly drawn), the Potency entry is “inactive”.

Consider `C[C@@H]1CC[C@]2(C(=O)O)CC[C@]3(C(=O)O)C(=CCC4[C@@]5(C)CC[C@H](O[C@@H]6O[C@@H](C)[C@H](O[C@@H]7O[C@H](CO)[C@@H](O)[C@H](O)[C@H]7O)[C@@H](O)[C@H]6O)C(C)(C)C5CC[C@]43C)C2[C@H]1C` (stereo partly drawn), for which the Potency entry is “inactive”.

Consider `C[C@@H]1O[C@@H](O[C@@H]2[C@@H](O)[C@@H](O)[C@H](O[C@@H]3[C@@H](O)[C@@H](O[C@]4(CO)O[C@H](CO)[C@@H](O)[C@@H]4OC(=O)/C=C/c4ccc(O)cc4)O[C@H](CO)[C@H]3OC(=O)/C=C/c3ccc(O)cc3)O[C@H]2C)[C@H](O)[C@H](O)[C@H]1O`, for which the Potency result is “inactive”.

As to `C/C1=C\C[C@H](O[C@@H]2O[C@H](CO)[C@@H](O)[C@H](O)[C@H]2O)/C(C)=C/[C@H]2OC(=O)[C@H](C)[C@@H]2CC1`, the Potency entry is “inactive”.

With `OCC1=CC[C@@H]2C=CO[C@@H](O[C@@H]3O[C@H](CO)[C@@H](O)[C@H](O)[C@H]3O)[C@H]12`, the Potency result is “inactive”.

Turning to `CC(C)(O)CNc1nc(Nc2ccnc(C(F)(F)F)c2)nc(-c2cccc(C(F)(F)F)n2)n1`, the Potency result is “inactive”.

With `C[C@@H]1O[C@@H](OC[C@H]2O[C@@H](OCCc3ccccc3)[C@H](O)[C@@H](O)[C@@H]2O)[C@H](O)[C@H](O)[C@H]1O`, the Potency result was “inactive”.

As to `CC1CCC2(C(=O)OC3OC(CO)C(O)C(O)C3O)CCC3(C(=O)O)C(=CCC4C5(C)CCC(OC6OC(C)C(O)C(O)C6O)C(C)(C)C5CCC43C)C2C1C` (stereo not drawn), the Potency entry was “inactive”.

For the compound `c1nc(NC2CCCCCC2)c2cc(CNC[C@H]3CCCO3)sc2n1`, the Potency entry is “inactive”.

In the case of `COC(=O)C[C@@H]1C(C(=O)O)=CO[C@@H](O[C@@H]2O[C@H](CO)[C@@H](O)[C@H](O)[C@H]2O)/C1=C\COC(=O)/C=C\c1ccccc1`, the Potency result is “inactive”.

As to `COc1cccc(-c2ccc([C@@H](Oc3cc(-c4ccc(C[C@H](N)C(=O)O)cc4)nc(N)n3)C(F)(F)F)cc2)c1`, the Potency result was “inactive”.

In the case of `COc1cc(/C=C/C(=O)O[C@H]2[C@H](OC(=O)/C=C/c3cc(OC)c(O)c(OC)c3)O[C@H](CO[C@@H]3O[C@H](CO)[C@@H](O)[C@H](O)[C@H]3O)[C@@H](O)[C@@H]2O)ccc1O`, the Potency entry was “inactive”.

For `CC(/C=C/C1(O)C2(C)COC1(C)CC(=O)C2)O[C@@H]1O[C@H](CO)[C@@H](O)[C@H](O)[C@H]1O` (stereo partly drawn), the Potency entry was “inactive”.

For the compound `COc1c(C(CC(C)C)OC(C)=O)ccc(Oc2c(O)cc(C)cc2/C=C/C(C)=O)c1C(=O)O` (stereo not drawn), the Potency entry is “inactive”.

Take `C=C(C(=O)O)[C@@H]1CC=C2CCC[C@H](C)[C@@]2(C)C1`: the Potency result was “inactive”.

Take `C=C1CCC(OC(C)=O)C2(C)CC3(O)OC(=O)C(C)=C3CC12` (stereo not drawn): the Potency entry is “inactive”.

For the compound `COc1cc2c(cc1O)C1(OC)Cc3ccc4c(c3C1N(C)CC2)OCO4` (stereo not drawn), the Potency result was “inactive”.

Turning to `COC(=O)[C@H](OC(C)=O)[C@H]1C(C)(C)C(=O)[C@H]2CC3=C4CC(=O)O[C@@H](c5ccoc5)[C@]4(C)CCC3[C@@]1(C)C2=O` (stereo partly drawn), the Potency entry is “inactive”.

For `CCCCS(=O)(=O)Nc1ncnc(OCCOc2ncc(Br)cn2)c1-c1ccc(Br)cc1`, the Potency result is “inactive”.

For `C/C(=C\CCC(C)(O)c1ccc(C)cc1)C(=O)O` (stereo not drawn), the Potency entry was “inactive”.

Regarding `Cn1c(=O)cc(N2CCCC(N)C2)n(Cc2ccccc2C#N)c1=O` (stereo not drawn), the Potency entry was “inactive”.

Turning to `O=C(NC[C@H](O)CN1CCc2ccccc2C1)c1cc(NC2COC2)ncn1`, the Potency entry is “inactive”.

Consider `CCC/C=C/C(=O)O[C@H]1CC(C)(C)CC2[C@]13[C@H](O)O[C@@]21CCC2[C@@]4(C)CC[C@H](O[C@@H]5O[C@H](C(=O)O)[C@@H](O)[C@H](O[C@@H]6O[C@H](CO)[C@H](O)[C@H](O)[C@H]6O[C@@H]6O[C@@H](C)[C@H](O)[C@@H](O)[C@H]6O[C@@H]6OC[C@](O)(CO)[C@H]6O)[C@H]5O[C@@H]5O[C@H](CO)[C@H](O)[C@H](O)[C@H]5O)C(C)(C)C4CC[C@@]2(C)[C@]1(C)C[C@H]3OC(C)=O` (stereo partly drawn), for which the activity change, negative = inhibition is -7.58% [at 12.4 µM].
